# Source: PubChem BioAssay
# Active and inactive are the calls of the source. Unless noted, the rule behind the calls is not given here.
# What was measured:
# [1] = A549 cell viability effects, profiling panel, calcein-AM fluorescence, 48 h, basal (AID 1162); settings: higher = more signal; note: test concentration not given here
# [2] = adipocyte viability effects, profiling panel, cell-based, 3T3-L1 adipocytes, calcein-AM fluorescence, 48 h, basal (AID 1163); settings: 3T3-L1 adipocytes viability, higher = more signal; note: test concentration not given here
# [3] = HepG2 cell viability effects, profiling panel, calcein-AM fluorescence, 48 h, basal (AID 1164); settings: higher = more signal; note: test concentration not given here
# [4] = MM1S cell viability effects, profiling panel, calcein-AM fluorescence, 48 h, basal (AID 1165); settings: higher = more signal;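 note: viability of MM1S multiple myeloma cells under basal unstimulated conditions; test concentration not given here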
# [5] = basal RPMI8226 viability, no added stimulus, profiling panel, cell-based, calcein-AM fluorescence, 48 h, PK04 Diversity Set (AID 1166); settings: RPMI8226 myeloma viability, higher = more signal;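 note: cells grown under basal conditions without added stimulus; test concentration not given here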
# [6] = basal HepG2 mitochondrial membrane potential changes, profiling panel, cell-based, JC-1 fluorescence, 24 h, 100 nL compound (AID 1167); settings: higher = more signal; note: test concentration not given here
# [7] = basal 3T3-L1 adipocyte mitochondrial potential changes, profiling panel, cell-based, JC-1 fluorescence, 3T3-L1 adipocytes, 24 h, 100 nL compound (AID 1168); settings: JC-1 mitochondrial fluorescence, higher = more signal, called active from +8 up or from −8 down; note: test concentration not given here
# [8] = basal RPMI8226 mitochondrial membrane potential changes, profiling panel, cell-based, JC-1 fluorescence, 24 h, 100 nL compound (AID 1169); settings: RPMI8226 myeloma, JC-1 mitochondrial potential fluorescence, higher = more signal; note: test concentration not given here
# [9] = basal MM1S mitochondrial membrane potential changes, profiling panel, cell-based, JC-1 fluorescence, 24 h, 100 nL compound (AID 1170); settings: higher = more signal; note: test concentration not given here
# [10] = A549 lung cancer cell viability effects, profiling panel, resazurin fluorescence, 24 h, PK04 Diversity Set (AID 1171); settings: higher = more signal, called active from +8 up or from −8 down; note: test concentration not given here
# [11] = HepG2 liver cancer cell viability effects, profiling panel, resazurin fluorescence, 24 h, PK04 Diversity Set (AID 1172); settings: higher = more signal; note: test concentration not given here
# [12] = basal S. cerevisiae growth modulation, no modifier, primary screen, OD600, strain BY4716, 24 h, basal condition (AID 1173); settings: OD600, 24 h, higher = more signal, called active from +8 up or from −8 down
# [13] = MM1S myeloma cell viability, profiling panel, resazurin fluorescence, basal, 24 h, PK04 Diversity Set (AID 1174); settings: higher = more signal, called active from +8 up or from −8 down;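 note: MM1S multiple myeloma cell line; test concentration not given here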
# [14] = biological target: Dihydroorotate dehydrogenase (quinone), mitochondrial (Plasmodium falciparum (isolate 3D7)) (UniProt Q08210); assay: PfDHODH enzyme inhibitors, primary screen, biochemical, C-terminal His tag, absorbance 600 nm (AID 1175); settings: DCIP absorbance 600 nm, higher = more signal, called active from +8 up or from −8 down;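 note: recombinant parasite enzyme with a five histidine tag at its C terminus; test concentration not given here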
# Chain of Dihydroorotate dehydrogenase (quinone), mitochondrial (Plasmodium falciparum (isolate 3D7)) (Q08210 whole entry, looked up): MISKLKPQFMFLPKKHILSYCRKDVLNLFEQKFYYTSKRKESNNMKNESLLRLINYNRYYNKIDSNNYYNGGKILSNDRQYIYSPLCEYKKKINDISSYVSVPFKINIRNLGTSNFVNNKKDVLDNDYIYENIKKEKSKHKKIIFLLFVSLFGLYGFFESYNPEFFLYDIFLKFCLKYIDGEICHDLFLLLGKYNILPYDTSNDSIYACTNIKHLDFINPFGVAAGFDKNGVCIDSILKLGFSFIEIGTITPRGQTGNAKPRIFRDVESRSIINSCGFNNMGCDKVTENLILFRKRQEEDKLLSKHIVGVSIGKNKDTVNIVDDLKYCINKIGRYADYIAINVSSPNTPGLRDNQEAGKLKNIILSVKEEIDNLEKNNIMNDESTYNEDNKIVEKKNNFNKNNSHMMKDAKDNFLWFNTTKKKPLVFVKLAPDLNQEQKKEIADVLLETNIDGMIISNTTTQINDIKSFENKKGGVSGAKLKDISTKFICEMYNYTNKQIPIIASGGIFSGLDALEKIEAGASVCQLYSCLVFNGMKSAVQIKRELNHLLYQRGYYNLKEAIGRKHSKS
# [15] = P. aeruginosa biofilm formation inhibitors, primary screen, strain PAO1, LB-PBS medium, absorbance 600 nm (AID 1176); note: test concentration not given here; settings: P. aeruginosa PAO1 growth/biofilm, A600, 12 h; higher = more signal
# [16] = S. cerevisiae RM11-1a growth modifiers, primary screen, strain RM11-1a, OD600, basal, 24 h (AID 1177); settings: OD600, 24 h, higher = more signal, called active from +8 up or from −8 down;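 note: cultures grown under basal conditions with no added stressor; test concentration not given here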
# [17] = E. coli acrAB mutant growth effects, primary screen, E. coli filamentation inducers, strain DRC39, OD650, 24 h (AID 1178); settings: higher = more signal, called active from +8 up or from −8 down;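 note: growth measured as culture turbidity by optical density at 650 nm; test concentration not given here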
# [18] = E. coli acrAB mutant growth effects, primary screen, E. coli filamentation inducers, strain DRC39, OD650, 48 h (AID 1179);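 note: screen aims at cell division blockers that make cells filament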; settings: E. coli DRC39 delta-acrAB growth, higher = more signal, called active from +8 up or from −8 down
# [19] = RPMI8226 myeloma cell viability, profiling panel, resazurin fluorescence, basal, 24 h, PK04 Diversity Set (AID 1180); settings: higher = more signal;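 note: RPMI8826 multiple myeloma cell line at 5000 cells per well; test concentration not given here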
# [20] = biological target: E3 ubiquitin-protein ligase XIAP (Homo sapiens) (UniProt P98170); assay: XIAP binders, primary screen, biophysical, small-molecule microarray, fluorescence 635 nm (AID 1181); settings: small-molecule microarray binding, higher = more signal;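 note: score merges 667 nm emission and signal to noise over triplicate slides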
# Chain of E3 ubiquitin-protein ligase XIAP (Homo sapiens) (P98170 whole entry, looked up): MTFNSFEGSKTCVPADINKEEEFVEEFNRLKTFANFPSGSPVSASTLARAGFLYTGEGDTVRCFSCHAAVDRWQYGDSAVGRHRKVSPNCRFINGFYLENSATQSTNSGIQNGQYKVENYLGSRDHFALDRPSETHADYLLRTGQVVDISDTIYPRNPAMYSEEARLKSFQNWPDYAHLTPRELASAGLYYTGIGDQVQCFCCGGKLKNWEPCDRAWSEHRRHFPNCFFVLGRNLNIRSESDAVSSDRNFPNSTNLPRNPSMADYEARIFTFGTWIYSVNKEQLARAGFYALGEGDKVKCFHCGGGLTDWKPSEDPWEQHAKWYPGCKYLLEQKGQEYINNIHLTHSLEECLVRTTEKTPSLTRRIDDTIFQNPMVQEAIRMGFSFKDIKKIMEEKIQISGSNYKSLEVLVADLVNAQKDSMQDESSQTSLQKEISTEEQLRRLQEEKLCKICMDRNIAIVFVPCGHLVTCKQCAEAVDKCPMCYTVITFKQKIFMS
Structure (SMILES),z-score [1],z-score [2],z-score [3],z-score [4],z-score [5],z-score [6],z-score [7],z-score [8],z-score [9],z-score [10],z-score [11],z-score [12],z-score [13],composite z-score [14],z-score [15],z-score [16],z-score [17],z-score [18],z-score [19],composite z-score [20]
CN(C)CCCC[C@@H]1NC(=O)[C@H]2C[C@@H](C(=O)NCCCCCNC(=O)CS)[C@@H](c3cccc(OCCO)c3)N2C1=O,0.33,-0.0603,0.0814,-0.649,-0.0199,-0.246,-0.034 (inactive),0.0925,0.0356,-0.0288 (inactive),0.373,-0.646 (inactive),-0.212 (inactive),-0.286 (inactive),0.643 (inactive),-0.569 (inactive),-0.197 (inactive),-0.32 (inactive),-0.421,-0.244
COC(=O)[C@@]1(Cc2ccccc2)[C@H]2c3cc(C(=O)N4CCCC4)n(CC4CC4)c3C[C@H]2CN1C(=O)c1ccccc1,-1.46,0.643,-0.303,-0.39,-2.15,1.51,-1.77 (inactive),-0.516,-0.569,-1.51 (inactive),-1.34,1.38 (inactive),-1.75 (inactive),-0.0475 (inactive),0.936 (inactive),1.25 (inactive),-0.889 (inactive),-1.44 (inactive),-2.27,0.637
COCCCN1C(=O)[C@@]2(Cc3ccccc31)c1ccccc1C(=O)N(Cc1ccccc1C(F)(F)F)[C@H]2c1ccc(CO)cc1,-0.84,-1.15,-0.539,-0.155,-0.259,-0.451,0.801 (inactive),0.799,0.148,-0.356 (inactive),0.0531,0.947 (inactive),-0.0554 (inactive),-20.2 (active),4.64 (inactive),-0.305 (inactive),0.0576 (inactive),-0.297 (inactive),0.0241,-0.0373
COCC(=C=CC[C@@H](O)c1ccccc1OCCO)C[C@@H](O)c1cc(Cl)cc(Cl)c1O,0.14,-0.407,0.0467,-3.32,-3.44,-2.21,-1.69 (inactive),-0.881,-1.15,-0.106 (inactive),-0.127,-2.33 (inactive),-0.541 (inactive),-1.31 (inactive),0.26 (inactive),0.216 (inactive),-0.259 (inactive),-0.424 (inactive),-0.394,-0.0553
O=C1O[C@@H](c2ccccc2)[C@@H](c2ccccc2)N2[C@@H](c3ccccc3OCCO)[C@]3(C(=O)Nc4ccc(C#CC5=CCCCC5)cc43)[C@@H](C(=O)Nc3nc4ccccc4s3)[C@H]12,-1.36,0.608,-0.786,-2.8,-2.88,-2.9,-0.353 (inactive),-1.05,-1.42,-0.301 (inactive),0.482,1.26 (inactive),-0.785 (inactive),-1.7 (inactive),2.84 (inactive),1.34 (inactive),-0.583 (inactive),-1.05 (inactive),-1.2,-0.234
O=C(NCc1ccccc1)[C@@H]1c2ccccc2C(=O)N(CC23CC4CC(CC(C4)C2)C3)[C@H]1c1ccc(CO)cc1,0.449,-0.475,0.57,-0.708,-0.896,0.362,-0.924 (inactive),-0.136,-0.711,-0.471 (inactive),-0.511,-0.092 (inactive),-1.12 (inactive),-0.139 (inactive),-0.245 (inactive),0.0739 (inactive),-0.142 (inactive),-0.179 (inactive),-0.195,0.0623
CCc1oc(CC[C@@H](CO)NC(=O)NCCn2cc(C3(O)CCCCC3)nn2)c(C(=O)OC)c1C(=O)OC,-0.0645,-0.33,-0.68,-0.0035,0.0168,-0.176,-0.0732 (inactive),0.756,0.14,-0.892 (inactive),-0.676,-1.16 (inactive),-0.658 (inactive),-0.32 (inactive),-0.109 (inactive),-0.298 (inactive),-0.247 (inactive),-0.64 (inactive),-0.626,-0.0078
C=CCOC(=O)[C@H]1[C@@H]2C(=O)O[C@@H](c3ccccc3)[C@@H](c3ccccc3)N2[C@@H](c2ccc(OCCOC(=O)[C@H]3C[C@H]4C(=O)N5CCC[C@H]5C(=O)N4[C@H]3c3ccc(O)cc3)cc2)[C@]12C(=O)Nc1ccccc12,-0.45,1.46,0.226,-0.0596,-0.653,-1.37,1.22 (inactive),-0.515,-0.857,0.315 (inactive),0.697,1.66 (inactive),0.744 (inactive),-0.391 (inactive),3.67 (inactive),1.84 (inactive),-0.0749 (inactive),-0.13 (inactive),0.435,0.201
